The source of these data is PubChem BioAssay (NCI).

Compounds without any hit were thinned out: in the full panel of roughly 79,000, 15% have a hit. A number with no mark means an inactive call. Calls of active or inactive are those of the source. No stated cut-off is given here; in the data, active means growth inhibition above about 70%; inactive means the rest.

This assay in a line: NCI Yeast Anticancer Drug Screen. Data for the wt2 strain (AID 169).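 Further: 0% = growth of vehicle-treated yeast cultures.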 Conditions: S. cerevisiae wt2 strain growth inhibition; at 100.0 µM; hits give high values. The essentials:
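Growth of compound-treated yeast is measured and expressed as inhibition relative to vehicle-only controls.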
Turning to `NC1CCCCC1N.Nc1c(N=Nc2ccc(-c3ccc(N=Nc4cc(S(=O)(=O)[O-])c5ccccc5c4N)cc3)cc2)cc(S(=O)(=O)[O-])c2ccccc12.[OH3+].[OH3+].[Pt+4]`, the growth inhibition was 70% (active). As to `COC(=O)CCC(NC(=S)N/N=C(\C)c1ccccn1)C(=O)OC` (configuration not stated), the growth inhibition is 87% (active).

For `NC(=O)C(=O)NNc1ccccc1`, the growth inhibition is 97% (active). Turning to `COc1cc(C2SCC(=O)N2c2ccc(-c3ccc(-n4c(-c5ccccc5)nc5ccccc5c4=O)cc3)cc2)ccc1O` (configuration not stated), the growth inhibition was 4%. Turning to `COc1ccc(/C=C/c2sc3ccccc3[n+]2CCCCI)cc1OC`, the growth inhibition is 97% (active).

`Cc1c(C(C)C)cc(OCCO)cc1C(C)C`: the growth inhibition is 33%.

For the compound `Cc1cc(NCCCCCCCCNc2cc(C)nc3cc(N)ccc23)c2ccc(N)cc2n1`, the growth inhibition was 95% (active). With `C=C(Cl)COC(=O)Nc1cccc(Cl)c1` the figure was 98% (active). With `CC(=O)OC1CC2C(C)(C)C(=O)C=C[C@]2(C)C2CCC3(C)C(=CCC3[C@H](CO)C[C@H](O)C(=O)C(C)(C)O)[C@]12C` (some centres not stated) the figure was 95% (active); with `COc1ccc(/C=C/C(=O)c2ccccc2)cc1OC`, 95% (active); with `COc1c(O)c(C=O)c(Br)c(C=O)c1O`, 89% (active). With `O=[N+]([O-])c1cc(Cl)cnc1Br` the figure was 20%; with `Cc1ccc2c(c1)C1(SC(C)C(=O)N1c1ccc(Cl)cc1)C(=O)N2` (configuration not stated), 99% (active). Consider `COc1cc(CSc2ccc(O)cc2)cc(O)c1O`, for which the growth inhibition was 1%. As for `Cc1ccc2c3ccc4c(c3n(C)c2c1)C(=O)C=CC4=O`, the figure is 38%; as for `O=C(Nc1ccc(Cl)cc1)Nc1nnc2nc(C(C(=O)c3cccc([N+](=O)[O-])c3Cl)c3nc4nnc(NC(=O)Nc5ccc(Cl)cc5)n4[nH]c3=O)c(=O)[nH]n12`, 32%. `O=C(O)C1CC(c2ccccc2)=NN1c1ccccc1` (configuration not stated): the growth inhibition was 98% (active).

On to `CCCCc1ccc(-n2c(C)c(COC(=O)NC)c(COC(=O)NC)c2C)cc1`, for which the growth inhibition was 94% (active). `CCC(=O)c1cc(C(=O)C(=S)SC)cc(C(=O)C(=S)SC)c1`: the growth inhibition is 94% (active). `CCn1c(O)c(C=Nc2ccccc2)s/c1=N/Nc1nc(-c2ccccc2)cs1`: the growth inhibition is 11%.

For the compound `Cc1ccccc1N=C(NO)c1ccccc1`, the growth inhibition was 94% (active). As for `Cc1nc2ccccc2nc1NNc1ccccc1`, the growth inhibition was 22%.
